Assay in all cases: qHTS assay to identify novel small-molecules to repurpose for Merkel cell carcinoma treatment (AID 1296009); further: nearly all actives have a fitted effect of over 60% in size
What all share (details): MCC and control cell lines, CellTiter-Glo viability, 72 h; series mostly up to 46 µM

One experiment concerns MKL-1. In a few lines: (§1)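 CellTiter-Glo luminescence after 72 hr compound exposure at 37 degree celsius gave cell viability. Libraries NPC and MIPE were run as 8- and 11-point dose responses; RLUs normalized to DMSO (negative) and no-cell (cytotoxicity) controls.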
Another experiment deals with MKL-2. Put shortly: as §1
In another experiment the test system is UISO. Put shortly: as §1
The test system of a further experiment is WaGa. Put shortly: as §1

Results on 14 molecules are retold here after PubChem BioAssay (NCATS).

Structures are written as SMILES. Results filed as inconclusive are left out. Activity calls are given as the source filed them. The call rests on the fitted dose curve; in most records, active means well fitted inhibition curve with a large enough effect; inconclusive means small, poorly fitted or top-dose-only effect; inactive means flat fitted curve, though single readings scatter.
Potency means the concentration at half of the fitted maximal effect.

`COc1cc(C=CC(=O)CC(=O)C=Cc2ccc(O)c(OC)c2)ccc1O`: the Potency with MKL-1 is 10.8 µM (active); in the experiment with MKL-2 it was 8.55 µM (active); in the experiment on UISO it was 21.5 µM (active); in the experiment on WaGa, 9.59 µM (active).

Turning to `COc1cc(C(=O)NC2CCN(C)CC2)ccc1Nc1ncc2c(n1)N(C1CCCC1)CCC(=O)N2C(C)C`, the values for the Potency in the experiment with MKL-1 and with WaGa were 2.35 µM (active) and 1.87 µM (active), respectively.

Regarding `O=C(NC1CC1)c1cccc(-c2ccc3c(NC(=O)C4CC4)n[nH]c3c2)c1`, the Potency entry in the experiment with MKL-2 was “inactive”.

With `Oc1ccc(-c2ccc(-c3cc(Nc4cccc(CNC5CC5)c4)n[nH]3)cc2)c(O)c1`, the figures for the Potency in the experiment on MKL-1 and in the experiment on UISO were 6.62 µM (active) and 5.26 µM (active), respectively.

For `CCc1ccc(C(=O)Nc2cc(CN3CCN(C)CC3)cc(C(F)(F)F)c2)cc1C#Cc1cnc2ccnn2c1`, in the experiment with MKL-2, the Potency was 18.7 µM (active).

Regarding `Cc1cnn(C)c1C(=O)Nc1cc(Nc2ccc3c(C=Cc4ccccn4)n[nH]c3c2)ccc1F`, in the experiment on UISO, the Potency was 16.6 µM (active).

Take `O=C1NCCc2[nH]c(-c3ccncc3)cc21`: the values for the Potency with MKL-2 and in the experiment on UISO were 13.2 µM (active) and 4.18 µM (active), respectively.

With `N#Cc1c(NC(=O)c2cccc3ccccc23)sc2c1CCCC2`, the Potency in the experiment with UISO was 1.05 µM (active).

For the molecule `C=CC(=O)Nc1cccc(Nc2nc(NC3CCC(N(C)C)CC3)nc3c2ncn3C(C)C)c1` (stereo not drawn), the Potency in the experiment with MKL-1 was 0.0074 µM (active); in the experiment with MKL-2, 0.0166 µM (active); in the experiment on UISO it was 0.418 µM (active).

On to `CCNC(=O)c1cc2c(-c3cc(OCCN4CCCC4)c(Cl)cc3Cl)nc(N)nc2s1`, for which the Potency entry with MKL-2 is “inactive”. The figures for the Potency with UISO and in the experiment with WaGa were 2.96 µM (active) and 1.18 µM (active), respectively.

In the case of `COc1cc(OC)c(C=CS(=O)(=O)Cc2ccc(OC)c(NCC(=O)O)c2)c(OC)c1`, the Potency in the experiment with MKL-2 is 0.0935 µM (active).

Consider `CCOC(=O)N1CCN([N+]([O-])=NOc2ccc([N+](=O)[O-])cc2[N+](=O)[O-])CC1`, for which the Potency with MKL-1 is 10.5 µM (active); with MKL-2 it was 6.62 µM (active); in the experiment with WaGa it was 11.8 µM (active).

On to `Cc1ccc2nc(NCCN)c3ncc(C)n3c2c1`, for which the Potency is 14.8 µM (active) with MKL-2 and 20.9 µM (active) with UISO.

For `COc1ccc(Nc2cc(-c3cnc(N)nc3)nc(N3CCOCC3)n2)cn1`, in the experiment on MKL-1, the Potency result was “inactive”. Moreover, the Potency in the experiment with UISO was 4.18 µM (active).
